The test system of one experiment is Staphylococcus aureus. The following applies: Concentration 32 ug.mL-1;; ASSAY_TEST Inhibition of Bacterial Growth; detection method Absorption (OD600); MEDIA CAMHB; plate type 384well; NBS; CORNING #3640; time 18 hr.
A further experiment concerns Escherichia coli. The following applies: Concentration 32 ug.mL-1;; ASSAY_TEST Inhibition of Bacterial Growth; detection method Absorption (OD600); MEDIA CAMHB; plate type 384well; NBS; CORNING #3640; time 18 hr.

Potency and affinity values are given separately.

As usually defined, the Inhibition is the relative decrease from the control value, in per cent. As for `COc1ccc(CCn2c(=O)c3sccc3n3c(=O)n(CC(=O)c4ccccc4)nc23)cc1OC`, the Inhibition stood at 14.35% in the experiment with Staphylococcus aureus and 3.29% in the experiment with Escherichia coli.

For `Cc1ccc(-c2ccc3nnc(CCC(=O)NCc4cccc(Br)c4)n3n2)cc1`, the Inhibition in the experiment with Staphylococcus aureus is reported as 12.72%; in the experiment on Escherichia coli, -0.13%.

Consider `Cc1ccc(CNC(=O)Cn2nc3c(N4CCN(c5ccccc5C)CC4)nccn3c2=O)cc1`, for which the Inhibition in the experiment with Staphylococcus aureus is reported as 4.45%; in the experiment with Escherichia coli it was -8.18%.

For the compound `Cc1nnc2c(=O)n(CC(=O)Nc3ccc(Cl)cc3)c3ccccc3n12`, the values for the Inhibition with Staphylococcus aureus and in the experiment with Escherichia coli were 6.71% and 2.85%, respectively.

Take `CCOc1ccc(-n2ccn3c(SCC(=O)c4cccc(Cl)c4)nnc3c2=O)cc1`: the Inhibition with Staphylococcus aureus stood at 18.89%; with Escherichia coli, 0.66%.

As for `Cc1cc2nn(CC(=O)NC(C)C)c(=O)n2c(-c2ccc(C(F)(F)F)cc2)n1`, the Inhibition was -8.3% with Staphylococcus aureus and 1.53% in the experiment with Escherichia coli.

On to `Cc1ccc(Cn2c(=O)c3ccccc3n3c(=O)n(CC#N)nc23)cc1`, for which the Inhibition is listed as 3.14% in the experiment with Staphylococcus aureus and -7.28% in the experiment with Escherichia coli.

For `Cc1cc(Nc2ccc(F)cc2)nc2nn(CCc3ccccc3)c(=O)n12`, the Inhibition was 4.62% with Staphylococcus aureus and -5.44% with Escherichia coli.

For `Cc1cccc(N(Cc2ccccc2)S(=O)(=O)c2cccn3c(C)nnc23)c1`, the Inhibition in the experiment with Staphylococcus aureus is 19.49%; in the experiment with Escherichia coli it was -3.05%.

Turning to `CCc1nnc2ccc(S(=O)(=O)N(Cc3ccc(OC)cc3)c3cccc(F)c3)cn12`, the Inhibition in the experiment with Staphylococcus aureus is -1.45%; with Escherichia coli it was -12.26%.

Turning to `NC(=O)Cn1nc2n(CCC(=O)NC3CCCCC3)c(=O)c3ccccc3n2c1=O`, the Inhibition in the experiment on Staphylococcus aureus is given as 4.99%; with Escherichia coli, 0.77%.

Consider `O=C(Cn1nc2c(SCc3ccc(Cl)cc3)nccn2c1=O)Nc1ccccc1F`, for which the Inhibition in the experiment on Staphylococcus aureus is recorded as 4.88%; in the experiment on Escherichia coli it was -0.33%.

For the compound `COc1ccc(C)cc1NC(=O)CSc1nc2ccccc2n2cnnc12`, the values for the Inhibition in the experiment on Staphylococcus aureus and with Escherichia coli were 16.59% and 4.56%, respectively.

Turning to `Cc1cc2nn(CC(=O)Nc3cc(F)ccc3C)c(=O)n2c(Nc2ccc(C)c(F)c2)n1`, the Inhibition in the experiment on Staphylococcus aureus is listed as 2.63%; in the experiment with Escherichia coli it was -8.01%.

Regarding `Cc1ccc(CNC(=O)CSc2nnc3c4cc(-c5ccc(F)cc5)nn4ccn23)cc1`, the Inhibition in the experiment with Staphylococcus aureus is listed as 12.38%; in the experiment on Escherichia coli it was -2.28%.

Take `O=C(Cn1nc2c(Oc3ccccc3)nccn2c1=O)Nc1ccc2c(c1)OCCO2`: the Inhibition in the experiment with Staphylococcus aureus is on record as 7.17%; in the experiment on Escherichia coli, 2.24%.

Turning to `COc1ccc(-c2cc3c4nn(CC(=O)Nc5cc(C)ccc5C)c(=O)n4ccn3n2)cc1`, the Inhibition in the experiment on Staphylococcus aureus worked out at 3.16%; in the experiment on Escherichia coli, 2.02%.

Take `CSc1cccc(NC(=O)Cn2nc3c(Oc4ccccc4C)nccn3c2=O)c1`: the Inhibition in the experiment on Staphylococcus aureus was 6.72%; in the experiment with Escherichia coli, -2.85%.

As to `COc1ccc(C(=O)CSc2nnc3c(=O)n(-c4ccc(F)c(F)c4)ccn23)cc1OC`, the Inhibition in the experiment with Staphylococcus aureus is reported as 3.91%; in the experiment with Escherichia coli it was -0.1%.

In the case of `CC(C)Cn1c(=O)c2sccc2n2c(=O)n(Cc3ccc(Cl)cc3)nc12`, the Inhibition is given as -2.34% in the experiment with Staphylococcus aureus and 0.89% in the experiment with Escherichia coli.

On to `CC(C)(C)Sc1ccc2nn(CC(=O)Nc3ccc(Cl)cc3)c(=O)n2n1`, for which the values for the Inhibition with Staphylococcus aureus and in the experiment on Escherichia coli were 3.13% and 0.89%, respectively.

As for `COc1cccc(Oc2nccn3c(=O)n(CC(=O)Nc4cc(C)c(Cl)cc4OC)nc23)c1`, the figures for the Inhibition in the experiment on Staphylococcus aureus and with Escherichia coli were -12.26% and -0.57%, respectively.

As for `CCCCn1c(=O)c2sccc2n2c(=O)n(CC(=O)c3ccc(C)cc3C)nc12`, the Inhibition in the experiment on Staphylococcus aureus was -3.74%; in the experiment on Escherichia coli it was -4.86%.

`CCC(C)NC(=O)Cn1nc2n(CCC(C)C)c(=O)c3sccc3n2c1=O` (stereo not drawn): the values for the Inhibition with Staphylococcus aureus and with Escherichia coli were -2.65% and -5.43%, respectively.

Take `CCc1nnc2c(SCC(=O)Nc3ccc(C(=O)OC)cc3)nc3ccccc3n12`: the Inhibition in the experiment on Staphylococcus aureus is on record as 1.34%; with Escherichia coli, -1.9%.

`O=C(CSc1nnc2c(=O)n(-c3ccc(Br)cc3)ccn12)Nc1cc(F)ccc1F`: the values for the Inhibition in the experiment with Staphylococcus aureus and with Escherichia coli were 11.71% and -2.54%, respectively.

With `O=C(CSc1nnc2c(=O)n(-c3ccccc3)ccn12)c1ccc(F)cc1`, the Inhibition with Staphylococcus aureus was 16.24%; in the experiment with Escherichia coli, -2%.

On to `Cc1cccc(NC(=O)Cn2nc3ccc(-c4ccccc4)nn3c2=O)c1`, for which the Inhibition with Staphylococcus aureus is on record as 1.55%; in the experiment with Escherichia coli, -5.19%.

For the compound `Cc1cc2nn(CC(=O)NCc3ccccc3)c(=O)n2c(Nc2ccc(C)c(F)c2)n1`, the Inhibition in the experiment on Staphylococcus aureus was -14.43%; in the experiment on Escherichia coli, -0.54%.

For the compound `CC(=O)c1cccc(NC(=O)CSc2nnc3ccc(C(=O)Nc4cccc(F)c4)cn23)c1`, the Inhibition is 12.95% in the experiment on Staphylococcus aureus and -3.3% in the experiment with Escherichia coli.

With `COc1ccc(NC(=O)Cn2nc3c(Oc4ccccc4)nccn3c2=O)cc1`, the Inhibition in the experiment on Staphylococcus aureus was 9.87%; in the experiment on Escherichia coli, -1.88%.

As for `CCCNC(=O)Cn1nc2n(Cc3ccco3)c(=O)c3sccc3n2c1=O`, the Inhibition is 2.17% in the experiment on Staphylococcus aureus and -0.94% in the experiment on Escherichia coli.

Turning to `COc1ccc(-c2cc3c4nnc(SCC(=O)Nc5cc(Cl)ccc5C)n4ccn3n2)cc1`, the Inhibition in the experiment on Staphylococcus aureus is recorded as -1.91%; in the experiment with Escherichia coli, -8.79%.

Turning to `Cc1cc(C)cc(NC(=O)Cn2nc3c(N4CCCC4)nccn3c2=O)c1`, the Inhibition is 12.35% in the experiment with Staphylococcus aureus and -0.75% with Escherichia coli.

`Cc1ccc(CN(c2ccccc2)S(=O)(=O)c2ccc3nncn3c2)cc1`: the values for the Inhibition with Staphylococcus aureus and in the experiment on Escherichia coli were 12.66% and -4.44%, respectively.

As for `COc1ccc(-c2cc3c4nn(CC(=O)Nc5ccc6c(c5)OCO6)c(=O)n4ccn3n2)cc1`, the Inhibition was determined as 8.96% in the experiment with Staphylococcus aureus and 6.89% in the experiment with Escherichia coli.

As to `O=S(=O)(c1ccc2nncn2c1)N(Cc1ccc(Cl)cc1)c1ccc2c(c1)OCO2`, the Inhibition with Staphylococcus aureus was 11.62%; in the experiment with Escherichia coli, -6.36%.

In the case of `Cc1[nH]c2ccccc2c1C(=O)CSc1nnc2c(=O)n(-c3ccc(Br)cc3)ccn12`, the Inhibition in the experiment on Staphylococcus aureus is reported as -0.76%; in the experiment on Escherichia coli, -11.28%.

As to `Cc1ccc(-c2ccc3nn(CC(=O)Nc4ccc(Cl)cc4)c(=O)n3n2)cc1C`, the Inhibition was 7.83% in the experiment with Staphylococcus aureus and -3.03% in the experiment with Escherichia coli.

Consider `Cc1nnc2c(S(=O)(=O)N(Cc3cc(F)cc(F)c3)c3cccc(F)c3)cccn12`, for which the Inhibition is listed as 8.19% with Staphylococcus aureus and -6.31% in the experiment on Escherichia coli.

As for `COc1ccc(CNC(=O)Cn2nc3c4cc(-c5ccc(C)c(C)c5)nn4ccn3c2=O)cc1`, the Inhibition was 6.21% in the experiment with Staphylococcus aureus and 2.95% in the experiment on Escherichia coli.

Consider `Cc1ccc(-c2ccc3nn(CC(=O)Nc4ccc(Br)cc4)c(=O)n3n2)cc1C`, for which the Inhibition in the experiment on Staphylococcus aureus is given as 15.41%; in the experiment on Escherichia coli, -2.09%.

Turning to `CC(C)c1ccc(N(Cc2cccc(Cl)c2)S(=O)(=O)c2cccn3cnnc23)cc1`, the Inhibition in the experiment with Staphylococcus aureus is on record as -3.13%; in the experiment with Escherichia coli it was -8.14%.

Take `COc1cccc(-n2ccn3c(SCC(=O)Nc4ccccc4F)nnc3c2=O)c1`: the Inhibition is reported as 8.86% with Staphylococcus aureus and -8.93% in the experiment with Escherichia coli.

Take `Cc1cc2nn(CC(=O)Nc3cc(F)cc(F)c3)c(=O)n2c(Nc2ccccc2C)n1`: the Inhibition in the experiment with Staphylococcus aureus was 5.53%; in the experiment with Escherichia coli, -3.12%.

Consider `CCc1ccccc1NC(=O)Cn1nc2c(SC3CCCCC3)nccn2c1=O`, for which the Inhibition in the experiment with Staphylococcus aureus is 7.59%; in the experiment with Escherichia coli, -2.96%.

`COc1cccc(CN(c2ccc(F)cc2)S(=O)(=O)c2ccc3nnc(C)n3c2)c1`: the Inhibition in the experiment with Staphylococcus aureus is -1.25%; with Escherichia coli, -6.02%.

Turning to `O=c1n(Cc2cccc(C(F)(F)F)c2)nc2c(S(=O)(=O)N3CCCCCC3)cccn12`, the Inhibition in the experiment with Staphylococcus aureus is on record as 5.28%; in the experiment on Escherichia coli, -7.6%.

In the case of `CCOc1ccc(-n2ccn3c(SCC(=O)NCc4ccc(Cl)cc4)nnc3c2=O)cc1`, the Inhibition in the experiment with Staphylococcus aureus stood at 4.19%; with Escherichia coli, 3.75%.

The values above are taken from ChEMBL document CHEMBL4513146, “CO-ADD screening of Karazin Kharkiv National University (Ukraine) compounds”.
